Screening data (PubChem)
L3MBTL1 block: qHTS Assay for the Inhibitors of L3MBTL1; Lethal(3)malignant brain tumor-like protein 1 (Homo sapiens), Q9Y468; AID 485360, 2010; AlphaScreen L3MBTL1–H3K9me1 peptide binding; Potency, µM (top dose mostly 57.1 µM), for the others: at the highest dose activity, negative = inhibition, most hits filed as inhibitors; actives 0.66% (n = 230,000); also: nearly all actives have a fitted effect of over 60% in size
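AlphaScreen proximity signal between nickel-chelate acceptor and streptavidin donor beads (final 10 ug/mL) reports binding of 50 nM L3MBTL1 to 75 nM biotin-H3 K9me1 peptide; complex incubated with compounds 30 min at room temperature; cefsulodin titration as control.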
APE1 inh: qHTS Assay for Inhibitors of the Human Apurinic/apyrimidinic Endonuclease 1 (APE1). recombinant APE1, TAMRA/BHQ-2 abasic DNA cleavage fluorescence. Potency, µM (titrated, usually from 65.8 µM), for inactives: at the highest dose activity change, negative = inhibition, actives largely listed as inhibitors. actives 0.35% (n = 350,000). AID 2517, 2012;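 also: plate controls were vehicle for no effect and reference inhibitor for full effect; nearly all actives have a fitted effect of over 55% in size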
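0.75 nM APE1 + cpd, 15 min RT; start w/ 50 nM TAMRA/BHQ-2 THF-abasic dsDNA; kinetic fluor 525/598 nm ×3 reads @60 s; Δ(read3−read1); normalized to DMSO and NSC13755 control wells.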
BLM helicase inh: qHTS Assay for Inhibitors of Bloom's syndrome helicase (BLM); actives 0.2% (n = 350,000); recombinant BLM DNA unwinding, fluorescence dequenching; Potency, µM (top dose mostly 56.1 µM), for the others: at the top dose activity change, negative = inhibition, usual class: inhibitors; AID 2528, 2010; RecQ-like DNA helicase BLM (Homo sapiens), P54132;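 also: plate controls were vehicle for no effect and no enzyme for full effect; nearly all actives have a fitted effect of over 35% in size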
RECQ1 inh-1: qHTS Assay for Inhibitors of RecQ-Like Dna Helicase 1 (RECQ1). Potency, µM (top dose mostly 57.3 µM), for inactives: top-dose activity, negative = inhibition, hits mostly inhibitors. RECQ1 DNA unwinding, red fluorescence kinetic read. actives 0.54% (n = 240,000). ATP-dependent DNA helicase Q1 (Homo sapiens), P46063. AID 2549, 2010;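 also: plate controls were vehicle for no effect and no enzyme for full effect; nearly all actives have a fitted effect of over 30% in size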
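RECQ1T1 50 nM; forked duplex (20 bp + 30-nt ss tails) 200 nM, ATP 2 mM final; pH 8.0, 2 mM MgCl2, 2.5 ug/ml poly(dI-dC); 15 min compound preincubation; discontinuous kinetic read over 2 h at RT.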
KDM4E inh: qHTS Assay for Inhibitors of Human Jumonji Domain Containing 2E (JMJD2E); AID 2147, 2009; JMJD2E catalytic domain, FDH-coupled NADH fluorescence (FDH is formaldehyde dehydrogenase); Potency, µM (top dose mostly 57.1 µM), for the others: at the highest dose activity change, negative = inhibition, usual class: inhibitors; actives 1.6% (n = 230,000); Lysine-specific demethylase 4E (Homo sapiens), B2RXH2; active = well fitted inhibition curve with a large enough effect, not every such curve was filed as active; inconclusive = small, poorly fitted or top-dose-only effect, or another doubt; inactive = no such curve, though single readings can be large or run the other way;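 also: 0% = wells with enzyme and -100% = buffer wells without enzyme; nearly all actives have a fitted effect of over 50% in size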
RECQ1 inh conf: Confirmation qHTS Assay for Inhibitors of RecQ-Like Dna Helicase 1 (RECQ1); shares compounds with RECQ1 inh-1; RECQ1 helicase DNA unwinding, fluorescence; Potency, µM (highest dose often 229 µM), inactives show top-dose activity change, negative = inhibition, usual class: inhibitors; actives 28% (n = 610); also: nearly all actives have a fitted effect of over 45% in size
ADP FP counter: Counterscreen for RECQ1 Inhibitors: ADP Fluorescence Polarization Displacement Assay; Potency, µM (titrated, usually from 228 µM), without a hit: top-dose activity change, negative = inhibition, usual class: inhibitors; ADP fluorescence polarization displacement counterscreen; shares compounds with RECQ1 inh-1; AID 2711, 2010; actives 27% (n = 530); also: nearly all actives have a fitted effect of over 45% in size
RECQ1 inh-2: Confirmation qHTS Assay for Inhibitors of RecQ-Like Dna Helicase 1 (RECQ1) - Round 2 Cherry Picks; recombinant RECQ1 DNA unwinding, red fluorescence; shares compounds with RECQ1 inh-1; actives 15% (n = 1,100); Potency, µM (titrated, usually from 119 µM), for inactives: at the highest dose activity, negative = inhibition, hits mostly inhibitors; also: nearly all actives have a fitted effect of over 50% in size
Active calls of the source: *; i = inactive; ? = inconclusive; nt = no result shown; ! = not confirmed by another sample; [ ] = another dose, or the depositor's remark. Only a selection was taken, and hits are over-represented in it overall. Unless noted, calls follow the shape of the dose curve; as a rule, active = well fitted curve in the direction sought with a large enough effect; inconclusive = small, poorly fitted or top-dose-only effect, or another doubt; inactive = no such curve, though single readings can be large; an effect the other way counts as inactive or inconclusive. Unless noted, % is scaled to controls: 0 for no effect and ±100 for the full control effect; potency is read from the fitted curve at half-maximal effect.

SMILES	L3MBTL1 block	APE1 inh	BLM helicase inh	RECQ1 inh-1	KDM4E inh	RECQ1 inh-2	others
O=C1CSC(=S)N1Cc1cccnc1	nt	?	-6%	25µM*	-9%	?
Cc1cccc(N2CCN(CC(O)COc3ccc(Cl)cc3)CC2)c1 (centres undefined)	nt	-2%	-2%	i	-9%	nt
Oc1ccc(NCc2ccc(OCc3ccccc3)cc2)cc1	nt	-5%	?	nt	nt	nt
CO[C@H]1C([C@@]2(C)O[C@@H]2CC=C(C)C)[C@]2(CC[C@H]1OC(=O)/C=C/C=C/C=C/C=C/C(=O)O)CO2 (some centres undefined)	nt	-12%	-3%	-2%	nt	nt
CCOc1cc(/C=C2\C(=N)N3N=C(C)SC3=NC2=O)ccc1OCCOc1cccc(OC)c1	8%	-31%	-12%	nt	nt	nt
CCNc1nc(NCC)n2c(SCC(=O)Nc3cc(OC)ccc3OC)nnc2n1	-5%	-2%	nt	nt	nt	nt
Cc1nn(-c2ccccc2)c(OC(=O)c2ccc(Cl)cc2)c1S(=O)(=O)c1ccccc1	nt	nt	4%	nt	nt	nt
CCN(CC)C(=O)c1sc(NC(=S)N2CCN(C(=O)C3CCCO3)CC2)c(C(=O)OC)c1C (centres undefined)	nt	58%	-2%	nt	nt	nt
COc1cccc(NC(=O)CC2S/C(=N\S(=O)(=O)c3ccccc3)N(c3ccccc3)C2=O)c1 (centres undefined)	-7%	11%	-5%	40µM*	-7%	-9%
COCCNC(=O)CCCn1c(=O)c2ccccc2n(Cc2ccccc2C#N)c1=O	nt	20%	-2%	nt	nt	nt
CCOC(=O)c1c(-c2ccc(OC)cc2)csc1NC(=O)CNCc1ccco1	-6%	2%	-7%	-3%	-1%	nt
CCC1=NN2C(=N)/C(=C\c3ccc(SCc4ccco4)o3)C(=O)N=C2S1	nt	?	?	22µM*	-9%	-30%
O=C(O)c1ccc(CN2C(=O)CSC2=S)cc1	?	?	-2%	16µM*	-8%	-22%	RECQ1 inh conf=-1%[114 µM];ADP FP counter=48%[91.9 µM]
O=C(NCc1ccccn1)C(=O)NCc1ccccn1	nt	4%	-5%	1%	13%	nt
Cc1nnc(SCC(=O)N(CC(C)C)C2CCS(=O)(=O)C2)n1N (centres undefined)	0%	10%	nt	nt	nt	nt
CC(=O)N1N=C(c2ccccc2)OC1c1ccc([N+](=O)[O-])s1 (centres undefined)	nt	?	5%	35µM*	14µM*	?
CN1/C(=C/C(=S)NC(=O)C2(C)CC2(Cl)Cl)C(C)(C)c2ccccc21 (centres undefined)	-11%[11.4 µM]	3%	-8%	i	-3%	nt
O=C(c1c(F)cccc1F)N(Cc1ccccc1)Cc1ccccc1	nt	46%[12.4 µM]	-7%	nt	nt	nt
CC(NS(=O)(=O)c1ccc(Cl)cc1)C(=O)N1CCOCC1 (centres undefined)	nt	71%	-4%	nt	nt	nt
Cc1cc(/C=C\c2nc(O)c([N+](=O)[O-])c(=O)[nH]2)c(C)n1-c1ccccc1	-24%	?	-16%	25µM*	-10%	?
Cc1cc(C(F)(F)F)n2[nH]c(=O)c(N=Nc3ccccc3)c2n1	nt	0%	3%	10µM*	?	nt	RECQ1 inh conf=3%[114 µM];ADP FP counter=13%[91.9 µM]
O=C(C1CCC1)N1CCc2cc(S(=O)(=O)NC3CCCc4ccccc43)ccc21 (centres undefined)	nt	7%	-1%	-18%	7%	nt
O=C(NCc1n[nH]c(=S)n1-c1cccc(C(F)(F)F)c1)c1ccc(S(=O)(=O)N2CCCC2)cc1	nt	25%	-1%	i	-9%	nt	RECQ1 inh conf=-4%;ADP FP counter=8%
CC(=O)c1cc2c(cc1N(C(=O)Cn1nnc3ccccc31)C(C(=O)NCCC(C)C)c1cccnc1)OCO2 (centres undefined)	2%	-5%	-2%	0%	-17%	nt	RECQ1 inh conf=-3%;ADP FP counter=5%
COc1ccc(Cl)cc1NC(=O)C(=O)NC1CCCCCC1	nt	5%	2%	-3%	-1%	nt
SMILES	L3MBTL1 block	APE1 inh	BLM helicase inh	RECQ1 inh-1	KDM4E inh	RECQ1 inh-2	others
CC(C)=C1C(=O)NN(c2ccc(F)c(Cl)c2)C1=O	-18%	-3%	-2%	32µM*	3%	-12%
Cc1ccc(S(=O)(=O)NNC(=O)Nc2ccc(Cl)cc2)cc1	2%	1%	-11%	22µM*	8%	-18%
COc1cccc(Nc2ncc3nc(-c4cc(F)cc(F)c4)c(=O)n(CCC#N)c3n2)c1	nt	18%	-5%	?	nt	?
O=C(/C=C/c1ccc(O)cc1)c1ccccc1O	nt	0%	-10%	0%	?	nt
O=C(CSc1nnc(-c2ccccc2)o1)c1nnc(-c2ccccc2)o1	-6%	2%	-17%	?	?	-22%
O=C(NC(=S)Nc1ccccc1N1CCOCC1)c1ccc([N+](=O)[O-])cc1	-6%	3%	1%	-4%	9%	nt
COc1ccc(-c2csc(NC(=O)c3ccc(S(=O)(=O)N4CCc5ccccc5C4)cc3)n2)cc1	-1%	12%	2%	-4%	?	nt	RECQ1 inh conf=-7%;ADP FP counter=5%
CC(=O)NC(=S)Nc1ccc(NC(=S)NC(=O)/C=C/c2ccco2)cc1	nt	?	-29%	?	-29%	-19%
CC[C@H](C)[C@H](NC(=O)[C@H](Cc1ccc(O)cc1)NC(=O)[C@@H](NC(=O)[C@H](CCCNC(=N)N)NC(=O)[C@@H](N)CC(=O)O)C(C)C)C(=O)N[C@@H](Cc1cnc[nH]1)C(=O)N1CCC[C@H]1C(=O)N[C@@H](Cc1ccccc1)C(=O)N[C@@H](Cc1cnc[nH]1)C(=O)N[C@@H](CC(C)C)C(=O)N[C@@H](CC(C)C)C(=O)N[C@H](C(=O)N[C@@H](Cc1ccc(O)cc1)C(=O)N[C@@H](CO)C(=O)O)C(C)C	nt	-5%	-3%	-7%	nt	nt
Cc1ccc(S(=O)(=O)N2CCCC(C(=O)Nc3cccnc3)C2)cc1 (centres undefined)	nt	2%	-4%	-15%	-5%	nt
COc1cccc(F)c1C(=O)NC(=O)Nc1ccc2nc(C)oc2c1	nt	?	-6%	35µM*	?	26%
